# Laboratory results taken from the supplement of paper PMC4466140.
# B1: unnamed (peptide)
# chain: MFLISPPASPPPEFD
# Molecular target: AgAbp1
# Test: SPOT peptide array binding signal intensity (averaged, normalized) (arbitrary units (background-subtracted, floor 0; scale differs between SH3 domains)); higher = stronger binding of the SH3 domain to the peptide
# Summary of the method: (§1)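 Four yeast species supplied the SH3 domains, which were expressed as GST fusions in E. coli BL21(DE3) and purified on glutathione Sepharose. Incubation with cellulose membranes carrying synthetic 15-mer peptides, cysteines exchanged for serines, ran overnight at 4°C at 10 μg/ml in TBS-based blocking buffer. Binding signal is reported as normalized, background-subtracted spot intensity averaged over replicates, in arbitrary units not shared between domains.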
row,Binder,SPOT peptide array binding signal intensity
1,B1,≤ 0

# Molecular target: AgBbc1
# Test: as above
# Summary of the method: as §1
row,Binder,SPOT peptide array binding signal intensity
1,B1,≤ 0

# Molecular target: AgBem1-D1
# Test: as above
# Summary of the method: as §1
row,Binder,SPOT peptide array binding signal intensity
1,B1,70

# Molecular target: AgBzz1-D1
# Test: as above
# Summary of the method: as §1
row,Binder,SPOT peptide array binding signal intensity
1,B1,≤ 0

# Molecular target: AgBzz1-D2
# Test: as above
# Summary of the method: as §1
row,Binder,SPOT peptide array binding signal intensity
1,B1,≤ 0

# Molecular target: AgCyk3
# Test: as above
# Summary of the method: as §1
row,Binder,SPOT peptide array binding signal intensity
1,B1,1.5

# Molecular target: AgFus1
# Test: as above
# Summary of the method: as §1
row,Binder,SPOT peptide array binding signal intensity
1,B1,4

# Molecular target: AgHof1
# Test: as above
# Summary of the method: as §1
row,Binder,SPOT peptide array binding signal intensity
1,B1,4

# Molecular target: AgHse1
# Test: as above
# Summary of the method: as §1
row,Binder,SPOT peptide array binding signal intensity
1,B1,≤ 0

# Molecular target: AgLsb1
# Test: as above
# Summary of the method: as §1
row,Binder,SPOT peptide array binding signal intensity
1,B1,≤ 0

# Molecular target: AgLsb4
# Test: as above
# Summary of the method: as §1
row,Binder,SPOT peptide array binding signal intensity
1,B1,≤ 0

# Molecular target: AgMyo5
# Test: as above
# Summary of the method: as §1
row,Binder,SPOT peptide array binding signal intensity
1,B1,388

# Molecular target: AgNbp2
# Test: as above
# Summary of the method: as §1
row,Binder,SPOT peptide array binding signal intensity
1,B1,2

# Molecular target: AgRvs167
# Test: as above
# Summary of the method: as §1
row,Binder,SPOT peptide array binding signal intensity
1,B1,≤ 0

# Molecular target: AgSho1
# Test: as above
# Summary of the method: as §1
row,Binder,SPOT peptide array binding signal intensity
1,B1,1.5

# Molecular target: AgSla1-D1-D2
# Test: as above
# Summary of the method: as §1
row,Binder,SPOT peptide array binding signal intensity
1,B1,3

# Molecular target: AgSla1-D3
# Test: as above
# Summary of the method: as §1
row,Binder,SPOT peptide array binding signal intensity
1,B1,1

# Molecular target: CaAbp1-D1
# Test: as above
# Summary of the method: as §1
row,Binder,SPOT peptide array binding signal intensity
1,B1,≤ 0

# Molecular target: CaAbp1-D2
# Test: as above
# Summary of the method: as §1
row,Binder,SPOT peptide array binding signal intensity
1,B1,≤ 0

# Molecular target: CaBbc1
# Test: as above
# Summary of the method: as §1
row,Binder,SPOT peptide array binding signal intensity
1,B1,6

# Molecular target: CaBem1-D1
# Test: as above
# Summary of the method: as §1
row,Binder,SPOT peptide array binding signal intensity
1,B1,≤ 0

# Molecular target: CaBzz1-D1
# Test: as above
# Summary of the method: as §1
row,Binder,SPOT peptide array binding signal intensity
1,B1,≤ 0

# Molecular target: CaBzz1-D2
# Test: as above
# Summary of the method: as §1
row,Binder,SPOT peptide array binding signal intensity
1,B1,≤ 0

# Molecular target: CaCyk3
# Test: as above
# Summary of the method: as §1
row,Binder,SPOT peptide array binding signal intensity
1,B1,2

# Molecular target: CaFus1
# Test: as above
# Summary of the method: as §1
row,Binder,SPOT peptide array binding signal intensity
1,B1,342

# Molecular target: CaHof1
# Test: as above
# Summary of the method: as §1
row,Binder,SPOT peptide array binding signal intensity
1,B1,≤ 0

# Molecular target: CaHse1
# Test: as above
# Summary of the method: as §1
row,Binder,SPOT peptide array binding signal intensity
1,B1,8

# Molecular target: CaLsb1
# Test: as above
# Summary of the method: as §1
row,Binder,SPOT peptide array binding signal intensity
1,B1,≤ 0

# Molecular target: CaLsb4
# Test: as above
# Summary of the method: as §1
row,Binder,SPOT peptide array binding signal intensity
1,B1,≤ 0

# Molecular target: CaMyo5
# Test: as above
# Summary of the method: as §1
row,Binder,SPOT peptide array binding signal intensity
1,B1,180

# Molecular target: CaNbp2
# Test: as above
# Summary of the method: as §1
row,Binder,SPOT peptide array binding signal intensity
1,B1,31

# Molecular target: CaRvs167
# Test: as above
# Summary of the method: as §1
row,Binder,SPOT peptide array binding signal intensity
1,B1,5.83

# Molecular target: CaRvs167-3
# Test: as above
# Summary of the method: as §1
row,Binder,SPOT peptide array binding signal intensity
1,B1,3.75

# Molecular target: CaSho1
# Test: as above
# Summary of the method: as §1
row,Binder,SPOT peptide array binding signal intensity
1,B1,19

# Molecular target: CaSla1-D1-D2
# Test: as above
# Summary of the method: as §1
row,Binder,SPOT peptide array binding signal intensity
1,B1,≤ 0

# Molecular target: CaSla1-D3
# Test: as above
# Summary of the method: as §1
row,Binder,SPOT peptide array binding signal intensity
1,B1,11.2

# Molecular target: ScAbp1
# Test: as above
# Summary of the method: as §1
row,Binder,SPOT peptide array binding signal intensity
1,B1,5.5
